Results on eight molecules are retold here after PubChem BioAssay (Tox21).

Records with an inconclusive call do not appear. Activity calls are given as the source filed them. Unless noted, the call rests on the fitted dose curve; in most records, active means well fitted curve in the direction sought with a large enough effect in the repeat runs; inconclusive means weak or mixed curves; inactive means no such curve, though single readings can be large; an effect the other way counts as inactive or inconclusive.

The nature of experiment [1]: qHTS assay for small molecule agonists of the p53 signaling pathway (AID 651631; calls by dose curve; further: nearly all actives have a fitted effect of over 15% in size). The essentials:
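p53RE-bla HCT-116 cells; compounds 16 h, 37 °C; LiveBLAzer B/G FRET substrate 2 h RT; fluorescence intensity read-out, qHTS format.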
For orientation: In qHTS, concentration-response curves come from the screen itself.

Experiment [2] can be described thus: qHTS assay for small molecules that induce genotoxicity in human embryonic kidney cells expressing luciferase-tagged ATAD5 (AID 651632). Further: nearly all actives have a fitted effect of over 15% in size. The method in brief: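 Luminescent reporter readout, HEK293T ATAD5-luc line: 16 hr drug exposure (37C, 5% CO2) followed by Amplite, 30 min RT.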
Experiment [3] in a line: qHTS assay for small molecule agonists of the p53 signaling pathway - cell viability (AID 651633; calls by dose curve;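 further: p53RE-bla HCT reporter cells with a stable beta-lactamase p53 reporter; series mostly up to about 83 µM; nearly all actives have a fitted effect of over 30% in size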). The method in brief: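 p53RE-bla cells, seeded at 4,000 per well and rested 5 h at 37 C/5% CO2, received compounds in DMSO for 16 h at 37 C. CellTiter-Glo was then added, and luminescence was read after 30 min at room temperature to gauge cytotoxicity.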
Experiment [4] in a line: qHTS assay for small molecules that induce genotoxicity in human embryonic kidney cells expressing luciferase-tagged ATAD5 - cell viability (AID 651634; calls by dose curve; further: nearly all actives have a fitted effect of over 25% in size). The essentials:
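Viability read: CellTiter-Fluor fluorescence, 30 min at 37C. Cells: HEK293T, luciferase-tagged ATAD5. Exposure: 15.5 hr, 37C, 5% CO2, compound or DMSO vehicle.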

Experiment [5] in a line: qHTS assay to test for compound auto fluorescence at 590 nm (red) in HepG2 cells (AID 720674). The method in brief:
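Rose Bengal sodium served as the red fluorophore standard. HepG2 monolayers (overnight attachment, MEM with 10% FBS) were exposed to test compounds for 1 hr at 37 C and read at Ex 540/Em 590 nm.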

A short description of experiment [6]: qHTS assay to test for compound auto fluorescence at 535 nm (green) in HepG2 cells (AID 720675).
A short description of experiment [7]: qHTS assay to test for compound auto fluorescence at 460 nm (blue) in HEK293 cells (AID 720678). The essentials:
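HEK293 cells (2,000 per well, medium with 10% dialyzed FBS) attached for 4-5 hr at 37C, then received compound and stood overnight at 37C, 5% CO2. Blue fluorescence was read at Ex/Em 405/460 nm and expressed relative to triamterene.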

Experiment [8] can be described thus: qHTS assay to test for compound auto fluorescence at 590 nm (red) in HEK293 cells (AID 720679). The method in brief: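 HEK293 cells (2,000/well, medium with 10% dialyzed FBS) attached for 4-5 hr at 37C, received 23 nL compound and were incubated overnight at 37C, 5% CO2. Red fluorescence was then read at 540/590nm Ex/Em, referenced to Rose Bengal sodium.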
The nature of experiment [9]: qHTS assay to test for compound auto fluorescence at 535 nm (green) in HEK293 cells (AID 720680).
Experiment [10] is described as follows: qHTS assay to test for compound auto fluorescence at 460 nm (blue) in HEK293 cell free culture (AID 720681). The method in brief: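 Test compounds were pinned into cell-free culture medium (DMEM with 10% FBS) and fluorescence was read directly at Ex/Em 405/460 nm. Signals were expressed as fluorescence equivalents of triamterene, with DMSO vehicle as control.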

Experiment [11] can be described thus: qHTS assay to test for compound auto fluorescence at 535 nm (green) in HEK293 cell free culture (AID 720682). The method in brief: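 Cell-free medium (DMEM, 10% FBS) receives compound or DMSO by pintool. Plate read directly at Ex 485/Em 535 nm. Signal converted to fluorescein equivalency.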
A short description of experiment [12]: qHTS assay to test for compound auto fluorescence at 590 nm (red) in HEK293 cell free culture (AID 720683). The method in brief: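 Tox21 10K library compounds were pinned into cell-free DMEM with 10% FBS and fluorescence was read at excitation 540 nm. Activity is expressed as Rose Bengal sodium equivalency.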
Experiment [13] in a line: qHTS assay to test for compound auto fluorescence at 590 nm (red) in HepG2 cell free culture (AID 720684). The essentials:
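Red fluorescence (540 nm excitation, 590 nm emission) was measured after compound transfer into cell-free MEM supplemented with 10% FBS. Values are equivalencies against Rose Bengal sodium.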

Experiment [14] is described as follows: qHTS assay to test for compound auto fluorescence at 460 nm (blue) in HepG2 cell free culture (AID 720685). The essentials:
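Compound (23 nL) or DMSO pinned into cell-free MEM with 10% FBS; blue fluorescence read at 405/460 nm excitation/emission, expressed as auto-fluorescence equivalency to triamterene.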

Experiment [15] can be described thus: qHTS assay to test for compound auto fluorescence at 535 nm (green) in HepG2 cell free culture (AID 720686).
Experiment [16] can be described thus: qHTS assay to test for compound auto fluorescence at 460 nm (blue) in HepG2 cells (AID 720687). The essentials: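 Cells (2,000/well in MEM with 10% FBS) attached overnight at 37 C, then were exposed to compound or DMSO for 1 hr at 37 C, 5% CO2. Fluorescence read at Ex/Em 405/460 nm, expressed as triamterene-equivalent signal.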
Experiment [17] deals with Glucocorticoid receptor (Homo sapiens) (UniProt P04150). Kind of experiment: qHTS assay to identify small molecule agonists of the glucocorticoid receptor (GR) signaling pathway (AID 720691; active means well fitted activation curve with a large enough effect in the signal ratio in the repeat runs, not every such curve was filed as active; the % refers to the signal ratio; further: potency means the concentration at half of the fitted maximal effect). The essentials: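 qHTS in GR-bla HeLa cells: 4 h settling at 37 C/5% CO2, 18 h compound incubation at 37 C, 2 h LiveBLAzer B/G FRET substrate at room temperature, fluorescence intensity measured.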

A short description of experiment [18]: qHTS assay for small molecule disruptors of the mitochondrial membrane potential - cell viability (AID 720634; calls by dose curve;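 further: human HepG2 liver cancer cells; series mostly up to about 83 µM; nearly all actives have a fitted effect of over 20% in size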). The method in brief:
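HepG2, 1 hr compound, 37 C. ATP luminescence via CellTiter-Glo, 30 min RT, same well as m-MPI.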

Experiment [19] is described as follows: qHTS assay for small molecule disruptors of the mitochondrial membrane potential (AID 720635). The essentials: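 HepG2 cells (2,000/well) attached overnight at 37C, then took compound for 1 hr at 37C, 5% CO2. Mito-MPS dye was added for 30 min; fluorescence was read at 490/535 nm (monomers) and 540/590 nm (aggregates).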
Experiment [20] concerns the target Glucocorticoid receptor (Homo sapiens) (UniProt P04150). Kind of experiment: qHTS assay to identify small molecule antagonists of the glucocorticoid receptor (GR) signaling pathway (AID 720692; active means well fitted inhibition curve with a large enough effect in the signal ratio in the repeat runs, not every such curve was filed as active; the % refers to the signal ratio). The method in brief: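 Inhibition of glucocorticoid signalling is measured in HeLa cells with a GRE-controlled beta-lactamase reporter; cells are co-treated with compound and 5 nM dexamethasone (final) for 18 h before FRET substrate readout.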

Glucocorticoid receptor (Homo sapiens), sequence (P04150 whole entry, looked up): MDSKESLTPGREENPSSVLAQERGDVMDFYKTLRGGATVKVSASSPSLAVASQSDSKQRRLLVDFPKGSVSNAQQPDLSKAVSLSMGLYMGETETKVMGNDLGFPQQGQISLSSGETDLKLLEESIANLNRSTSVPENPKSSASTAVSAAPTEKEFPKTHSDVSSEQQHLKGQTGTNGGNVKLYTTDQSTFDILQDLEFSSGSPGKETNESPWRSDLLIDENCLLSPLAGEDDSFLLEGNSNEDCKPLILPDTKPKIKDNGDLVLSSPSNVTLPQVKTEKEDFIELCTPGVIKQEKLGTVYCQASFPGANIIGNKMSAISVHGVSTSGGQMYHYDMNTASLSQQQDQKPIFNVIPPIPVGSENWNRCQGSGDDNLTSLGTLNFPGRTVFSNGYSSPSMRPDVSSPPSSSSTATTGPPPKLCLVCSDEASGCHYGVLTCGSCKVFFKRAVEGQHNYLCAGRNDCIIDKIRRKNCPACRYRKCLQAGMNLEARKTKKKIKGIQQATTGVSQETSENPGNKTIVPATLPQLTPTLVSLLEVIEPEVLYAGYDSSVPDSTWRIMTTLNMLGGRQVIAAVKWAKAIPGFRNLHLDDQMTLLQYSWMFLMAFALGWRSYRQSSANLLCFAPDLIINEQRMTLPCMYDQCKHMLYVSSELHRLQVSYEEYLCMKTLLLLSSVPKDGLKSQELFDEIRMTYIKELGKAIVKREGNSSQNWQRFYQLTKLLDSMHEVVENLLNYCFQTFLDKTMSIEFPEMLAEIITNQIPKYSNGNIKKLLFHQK

For the molecule `Nc1nc2c(ncn2COC(CO)CO)c(=O)[nH]1`, the molecule was called inactive in [1], in experiment [3], in [5], in [6], in experiment [7] and in experiment [8]. Besides, the molecule was called inactive in [9], in experiment [10], in experiment [11], in experiment [12], in [13] and in [14]. Also, the molecule was classed as inactive in experiment [15] and in experiment [16]. For the same molecule, the Potency result in [2], in [4] and in [17] was “inactive” each time.
With `C[C@@H]1CCN(C(=O)[C@H](CCCN=C(N)N)NS(=O)(=O)c2cccc3c2NC[C@H](C)C3)[C@@H](C(=O)O)C1`, the molecule was classed as inactive in [1], in [3], in experiment [5], in experiment [6], in experiment [7] and in experiment [8]. In addition, the outcome in experiment [9], in experiment [10], in experiment [11], in experiment [12], in experiment [14] and in [15] was inactive. Further, the molecule was classed as inactive in [16]. Besides, the Potency entry in experiment [2], in experiment [4] and in [18] was “inactive” throughout.
Take `CCSC(=O)N(CC(C)C)CC(C)C`: the molecule was classed as inactive in [1], in experiment [3], in experiment [5], in experiment [6], in experiment [7] and in [8]. Also, the outcome in [9], in experiment [10], in experiment [11], in experiment [12], in [14] and in experiment [15] was inactive. Further, in experiment [16], the call was inactive. Moreover, the Potency result in [2], in [4], in [19], in experiment [17] and in experiment [20] was “inactive” each time.
As to `Nc1ccc(S(=O)(=O)Nc2ccnn2-c2ccccc2)cc1`, the molecule was classed as inactive in experiment [1], in experiment [3], in experiment [5], in [6], in experiment [7] and in experiment [8]. Besides, the outcome in experiment [9], in experiment [10], in experiment [11], in [12], in [13] and in [14] was inactive. Besides, the molecule was called inactive in [15] and in [16]. Also, the Potency result in experiment [2], in [4], in experiment [18], in [17] and in experiment [20] was “inactive” throughout.
For the molecule `CC(=O)OCC(=O)[C@@]1(O)CCC2C3CCC4=CC(=O)CC[C@]4(C)C3[C@@H](O)C[C@@]21C` (stereo partly specified), the call in [1], in experiment [3], in experiment [5], in [6], in [7] and in [8] was inactive. The call in experiment [9], in [10], in experiment [11], in [12], in experiment [13] and in experiment [14] was inactive. The molecule was called inactive in [15] and in [16]. In addition, the Potency result in experiment [2], in experiment [4] and in experiment [19] was “inactive” throughout. For the same molecule, in experiment [17], the Potency is 134 nM (active).
`COc1cc(C(=O)N2CCCCCCC2)cc(OC)c1OC`: the call in experiment [1], in experiment [3], in experiment [5], in [6], in experiment [7] and in experiment [8] was inactive. Further, the result in experiment [9], in [10], in experiment [11], in experiment [12], in experiment [14] and in experiment [15] was inactive. Besides, in experiment [16], the molecule was classed as inactive. The Potency result in [2], in [4] and in [18] was “inactive” in each case.
Consider `OC(CCN1CCCCC1)(c1ccccc1)C1CC2C=CC1C2` (stereo unspecified), for which the outcome in experiment [1], in experiment [3], in [5], in experiment [6], in [7] and in [8] was inactive. Besides, the outcome in [9], in experiment [10], in experiment [11], in experiment [12], in experiment [13] and in [14] was inactive. Further, the result in experiment [15] and in [16] was inactive. Moreover, the Potency result in [2], in experiment [4], in experiment [18], in experiment [17] and in experiment [20] was “inactive” throughout.
For `CC1=CC(C)C(C=O)CC1` (stereo unspecified), the molecule was called inactive in experiment [1], in [3], in experiment [5], in experiment [6], in experiment [7] and in experiment [8]. Besides, the outcome in experiment [9], in experiment [10], in experiment [11], in experiment [12], in experiment [14] and in experiment [15] was inactive. Moreover, the molecule was classed as inactive in experiment [16]. Further, the Potency result in experiment [2], in [4], in experiment [19], in experiment [17] and in experiment [20] was “inactive” throughout.
